Assay outcomes (PubChem BioAssay)
14-3-3 PPI – modulators of human 14-3-3 gamma - Raf peptide interaction | P61981 | FP, 14-3-3gamma / TMR-pS259-Raf peptide binding | inhibition, % at 40 µM | 160,000 tested, 0.19% active; in the data active = inhibition above about 30%
Target sequence (P61981 whole entry, looked up): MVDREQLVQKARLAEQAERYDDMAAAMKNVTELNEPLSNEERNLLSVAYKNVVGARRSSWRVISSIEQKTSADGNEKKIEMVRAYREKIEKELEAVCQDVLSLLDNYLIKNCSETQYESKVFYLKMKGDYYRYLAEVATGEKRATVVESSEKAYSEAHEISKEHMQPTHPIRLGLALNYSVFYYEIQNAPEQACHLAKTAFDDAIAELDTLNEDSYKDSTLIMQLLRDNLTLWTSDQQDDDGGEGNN
A number is an active result; – = inactive. Shown is part of a subset that was picked to be rich in hits.

SMILES	14-3-3 PPI
Cc1cccc(C)c1NC(=O)CSc1nc(N)cc(=O)[nH]1	–
CCn1cc(C(=O)NCc2ccco2)c(=O)c2cc(S(=O)(=O)N3CCCCCC3)ccc21	–
COc1cc(C=Nc2ccc3oc(=O)ccc3c2)ccc1C(=O)Oc1ccccc1I	–
O=C(C[n+]1ccc2ccccc2c1)c1ccc2c(c1)Cc1ccccc1-2	–
CCSc1nnc2c(n1)OC(c1ccc(C(=O)O)cc1)Nc1ccccc1-2 (stereo not given)	–
Cc1ccnc(NS(=O)(=O)c2cc(C(C)(C)C)c(F)c(C(C)(C)C)c2)c1	–
C=CCNc1ccc2c3c(cccc13)C(=O)N(C)C2=O	–
Cn1c(=O)c(=O)n(C)c2cc(S(=O)(=O)NC3CCCCCC3)ccc21	–
CN(C)c1ccc(/C=C2\C(=O)Nc3ccccc32)cc1	38.3
Cc1ccc(CNC(=O)c2c(C)cc(=O)oc2C)cc1	–
CC(=O)N1CCc2cc(S(=O)(=O)CCC(=O)N3CC(=O)N(CCc4ccccc4)C(=O)C3)ccc21	–
COC(=O)c1ccc(C2C3=C(CCCC3=O)Nc3ccc4nc(C)ccc4c32)cc1 (stereo not given)	–
CC(=O)N1c2ccc(S(=O)(=O)CCC(=O)Nc3ccc(Br)cc3C)cc2CC1C (stereo not given)	–
CCCSc1nnc2c(n1)OC(c1ccco1)Nc1ccccc1-2 (stereo not given)	–
O=S(=O)(c1cccc2nonc12)N1CCC(Cc2ccccc2)CC1	–
COc1cc(C)c(C)cc1S(=O)(=O)N1CCCCC1c1cccnc1 (stereo not given)	31
COC(=O)Cn1nc2c3c(cccc31)C(=O)c1ccccc1-2	–
CC1=CC(C)(C)N(C(=O)CSc2nc3ccccc3[nH]2)c2ccc(C)cc21	–
C=CCOc1ccc(C2Nc3ccc(Br)cc3-c3nnc(SC)nc3O2)cc1 (stereo not given)	–
Clc1ccc(CSc2nnc3c(n2)OC(c2ccncc2)Nc2ccccc2-3)cc1 (stereo not given)	–
COc1ccccc1Cn1c(SCc2csc(C)n2)nc2ccc(Br)cc2c1=O	–
COc1ccc(NC(=O)C23CCC(C2)C(C)(C)C3=O)cc1 (stereo not given)	–
O=C1C2C3C=CC(C2C(=O)N1c1ccccc1)C1C2C(=O)N(c4ccccc4)C(=O)C2C31 (stereo not given)	–
Cc1ccc2nc(C)cc(OCC(=O)O)c2c1	–
O=C(CN1C(=O)CSc2ccccc21)NCCCN1CCC(Cc2ccccc2)CC1	–
SMILES	14-3-3 PPI
COc1ccc(OC)c(NC(=O)CCN2CCCC(C)C2)c1 (stereo not given)	35.3
O=C(NCCc1ccccc1)c1ccc2c(c1)NC(=O)C(N1CCOCC1)S2 (stereo not given)	–
CCOC(=O)CCCSc1nc2sc(C)c(C)c2c(=O)n1-c1ccccc1	43.8
CCOC(=O)c1nn(-c2ccc(OC)cc2)c(=O)c2c(NC(=O)CC3CCCCC3)scc12	–
O=C(NCc1cccnc1)c1cc2nc(-c3ccco3)cc(C(F)(F)Cl)n2n1	–
CCCS(=O)(=O)N1N=C(c2ccc(NS(C)(=O)=O)cc2)CC1c1ccccc1F (stereo not given)	70.7
CCSc1nnc2c(n1)OC(c1ccc3ccccc3c1)Nc1ccccc1-2 (stereo not given)	139
CCN(CC)c1ccc(-c2cc(C#N)on2)cc1	41
COC(=O)C1=C(C)N(C)C(C)=C(C(=O)OC)C1c1ccc(C(=O)OC)cc1	113.4
CC(C)Cn1c(CN2CCOCC2)nc2c1c(=O)n(C)c(=O)n2C	–
CCn1c(-c2ccc(S(=O)(=O)N3CCOCC3)cc2)csc1=Nc1ccc(Oc2ccccc2)cc1	–
O=C(O)c1ccc2c3c(ncnc13)-c1ccccc1C2=O	39.8
O=C(Nc1ccccc1)c1cc2ccccc2oc1=Nc1ccc(C(F)(F)F)cc1	–
CCOC(=O)C1Cn2c(nc3c(c2=O)C2(CCCCC2)Cc2ccccc2-3)S1 (stereo not given)	–
CC(C)(C)C(=O)Nc1c[nH]c(=O)[nH]c1=O	–
CN(C)c1ccc(N=Cc2nc(-c3ccccc3)oc2O)cc1	112
COc1cccc(OC)c1OCC(O)CN1CCOCC1 (stereo not given)	–
COc1cccc2cc(C(=O)C[n+]3ccc(N(C)C)cc3)c(=O)oc12	–
CCN(CC)C(=O)c1ccc2c(c1NCCO)C(=O)c1ccccc1C2=O	–
CCCCNC(=O)CCS(=O)(=O)Cc1ccccc1C	–
Cc1nc2cc(C(=O)O)ccc2s1	–
O=C(Nc1ccc(Oc2ccc(Cl)cc2)cc1)c1cccnc1Cl	–
CCCSc1nnc2c(n1)OC(C=Cc1ccco1)Nc1ccc(Br)cc1-2 (stereo not given)	58
Cc1ccc(C(C)C)c(OCC(=O)N2N=C(CC(C)C)CC2(O)C(F)(F)F)c1 (stereo not given)	–
O=C(Nc1ccc([N+](=O)[O-])cc1)c1cc2c(=O)n3ccccc3nc2s1	–
